Compound activity: PubChem, The Scripps Research Institute Molecular Screening Center
hgDAF12 agonist = H. glycines DAF-12 receptor agonists, primary screen, cell-based, luminescence, HEK293, GAL4 fusion, UAS-luciferase. HEK293 GAL4-hgDAF12 UAS-luciferase reporter, agonist luminescence; normalized to butyrate control. activation, % at 6.8 µM. Nuclear hormone receptor DAF-12 (Heterodera glycines), GAL4 fusion. 370,000 tested, 1.8% active;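 active means activation above a cutoff set at the mean of all screened compounds plus 3 SD, cut at about 10% in these data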;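 further: 0% = DMSO wells and 100% = sodium butyrate wells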
ssDAF12 agonist = S. stercoralis DAF-12 nuclear receptor activators, primary screen, cell-based, luminescence, HEK293, GRIP1 co-expression, lit1-tk-luc; HEK293 ssDAF-12/GRIP1 lit1-tk-luc reporter; % of 3 µM dafachronic acid response; Nuclear hormone receptor DAF-12 (Strongyloides stercoralis); 370,000 tested, 1% active; AID 652126, 2013; activation, % at 6.8 µM;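 active means activation above the mean over all tested compounds plus 3 SD, cut at about 0.9% in these data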;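 further: 0% = DMSO-only wells and 100% = 3 µM delta7-dafachronic acid wells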
hcDAF-12 act = H. contortus DAF-12 nuclear receptor activators, primary screen, cell-based, luminescence, HEK293, lit1-tk-luc reporter | HEK293 hcDAF-12 lit1-tk-luc reporter; 0% DMSO, 100% Δ7-dafachronic acid | activation, % at 6.8 µM | 370,000 tested, 1.4% active | AID 652067, 2013;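 active means activation above the mean of all tested compounds plus 3 SD, cut at about 5.5% in these data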;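 further: 100% = response to 3 µM Δ7-dafachronic acid high control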
DAX1 inh-1 = DAX1 (NR0B1) inhibitors on StAR promoter, primary screen, cell-based, luminescence, SF-1 (NR5A1), full-length DAX-1; HEK293T StAR-luciferase reporter, SF-1/DAX-1 repression relief; 370,000 tested, 1.1% active; inhibition, % at 6.8 µM; AID 652010, 2013;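 active means inhibition above the mean over all tested compounds plus 3 SD, cut at about 3.6% in these data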;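 further: 0% = DAX-1 cells with DMSO and 100% = cells lacking DAX-1 with DMSO; higher inhibition means more luminescence from relief of DAX-1 repression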
DAX1 inh-2 = DAX1 (NR0B1) inhibitors, primary screen, cell-based, HEK293, Gal4-DAX1, luciferase luminescence; Nuclear receptor subfamily 0 group B member 1 (Homo sapiens), P51843; HEK293 Gal4-DAX1 luciferase reporter; inhibition, % at 6.75 µM; 340,000 tested, 0.99% active; AID 504766, 2011;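 active means inhibition above the mean over all tested compounds plus 3 SD, cut at about 4.2% in these data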;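 further: 0% = DAX1-transfected cells with DMSO and 100% = empty-vector control cells with DMSO; inhibition shows as a rise in luminescence from relieved DAX1 repression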
Target sequence (P51843 207-470 limits assumed): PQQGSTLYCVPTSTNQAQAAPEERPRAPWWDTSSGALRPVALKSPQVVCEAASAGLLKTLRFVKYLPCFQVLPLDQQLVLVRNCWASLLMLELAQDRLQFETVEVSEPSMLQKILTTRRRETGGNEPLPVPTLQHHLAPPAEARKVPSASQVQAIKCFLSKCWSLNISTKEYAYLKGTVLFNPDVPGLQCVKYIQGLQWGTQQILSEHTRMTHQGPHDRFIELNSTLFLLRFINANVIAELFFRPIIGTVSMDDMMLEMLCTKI
Numbers without * were called inactive; nt = not tested or not shown. Compounds with a hit are over-represented: about 4.1% of the library has one in this group of screens.

SMILES | hgDAF12 agonist | ssDAF12 agonist | hcDAF-12 act | DAX1 inh-1 | DAX1 inh-2
Cc1ccc(-c2ccc(SCC(=O)NC3CCCC3)nn2)cc1 | 0 | -1 | 0 | 1 | 1
CC1=NN(c2ccccc2C)C(=O)C1 | 0 | 1.9* | 0 | 0 | 1
CCc1c(C)nc(SCC(=O)NNC(=O)c2ccco2)[nH]c1=O | 2 | 0 | 6.0* | 1 | 1
OC(c1ccc2ccccc2c1)c1ncc(-c2cccc3ccccc23)[nH]1 (stereo unspecified) | 1 | -2 | -1 | 0 | nt
O=C(CSc1nnc(-c2ccncc2)o1)Nc1ccccc1Cl | 5 | -1 | 0 | 1 | 0
c1ccc(CCn2nnc3ccccc32)cc1 | 8 | -1 | 3 | 2 | 6.3*
COC(=O)[C@]12C[C@H](CC(=O)N3CCN(C(=O)C4CC4)CC3)C(=O)N(CCc3ccc(OC)c(OC)c3)C1=C[C@H](C(C)C)O[C@@H]2C1CC1 | 3 | -1 | 1 | 0 | nt
COCCN1CCN(C(=O)c2cc(COc3ccc(Cl)cc3OC)on2)CC1 | 6 | 0 | 4 | 4.3* | 1
Cc1ccc(C(=O)Cn2nnc3ccccc32)cc1[N+](=O)[O-] | 0 | 0 | 1 | 1 | 6.0*
O=C(NCC1CC1)c1ccc2c3n(nc2c1)-c1ccc(Cl)cc1CO3 | 12* | -1 | 2 | 1 | 0
Cc1ccnc(NC(=O)CCCOc2cc(=O)n(C)c3ccccc23)c1 | 2 | 0 | -1 | 0 | 7.0*
Cc1ccccc1NC(=O)COC(=O)/C=C/c1cn(-c2ccccc2)nc1-c1cccnc1 | 0 | 1.1* | 0 | 0 | 0
COc1ccc(NC(C)=O)cc1NC(C)C(=O)Nc1ccccc1F (stereo unspecified) | -2 | -1 | 1 | 0 | 5.7*
O=C(NCCc1c[nH]c2ccccc12)c1cc([N+](=O)[O-])cc([N+](=O)[O-])c1 | -1 | 0.9* | 5 | 0 | -1
O=C(N/C(=C/C=C/c1ccccc1)C(=O)N1CCOCC1)c1ccccc1Cl | 1 | 1 | 6.0* | 0 | 1
CCOC(=O)c1[nH]c2ccc(Br)cc2c1NC(=O)CCN1CCCC(C)(C)C1 | 1 | 0 | 3 | 0 | 0
O=S1(=O)CCC(NCC2CCCO2)C1 (stereo unspecified) | -1 | -2 | -1 | -1 | 7.4*
Fc1ccccc1/C=N/Nc1ccc(Cl)nn1 | -1 | -1 | 1 | 0 | 1
O=C(O)c1cc(OCc2ccccc2)cc(OCc2ccccc2)c1 | 2 | -1 | 0 | 0 | 0
CCCCCCCCN1C(=O)[C@@H](CC(=O)N2CCOCC2)C[C@@]2(C(=O)OC)C1=C[C@H](C(C)(C)C)O[C@@H]2C | -1 | -1 | -1 | -1 | nt
Cc1ccc(C)c(CN2CCC(CNC(=O)Nc3ccc(Br)cc3F)CC2)c1 | 3 | -1 | -1 | 0 | 0
COCc1[nH]nc2c1C(c1ccc(Br)cc1)N(Cc1ccccc1)C2=O (stereo unspecified) | -1 | -1 | 0 | 0 | nt
Cc1ccccc1CN1CCN(CCCc2ccccc2)C(CCO)C1 (stereo unspecified) | 4 | -1 | 0 | 0 | 1
COC(=O)c1cc2c(c3c4cc(OC)ccc4n(S(=O)(=O)c4cccc(C)c4)c13)C(=O)N(Cc1ccc(N(C)C)cc1)C2 | 1 | 1 | 3 | 0 | nt
C=CCOc1ccc(/C=C/C(=O)OCC(=O)NCc2cccs2)cc1 | 3 | -1 | 2 | -1 | 3
CCN1CCN(c2ccc(NC(=O)c3ccc4c(c3)OCO4)cc2)CC1 | 12* | 0 | 2 | 2 | 1
CCC(C)Sc1nc2c([nH]c3ccccc32)c(=O)n1C (stereo unspecified) | 4 | 3.1* | 4 | 0 | 1
Cc1nc2ccc(NC(=S)NC3CCCCC3)cc2nc1C | 3 | -1 | 1 | 1 | 6.6*
